The list is not random: actives were taken first. Their share in the collection is about 14%.
HCMV antiviral: qHTS Assay for inhibitors of the human cytomegalovirus (HCMV) | HFF cells, HCMV-luciferase reporter, 72 h; hits give low values | activity change, negative = inhibition, % at 57.5 µM | 4.5% of 410,000 active | AID 1259415, 2018; in the data active = activity change below about -60%; inconclusive = no clear call, values can overlap the other calls; inactive = above about -39%
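Luciferase read-out from HCMV-luciferase-infected HFFs (MOI 1 PFU/cell) 72 h post infection at 37C; compounds added after 16 h cell attachment; activity normalized between buffer-only basal and Salinomycin (10uM) inhibitor controls.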
Pf growth 48h: Primary qHTS for delayed death inhibitors of the malarial parasite plastid, 48 hour incubation. P. falciparum luciferase growth in erythrocytes, 48 h. Potency, µM (series often up to 28.7 µM), without a hit: at the highest dose activity change, negative = inhibition, actives largely listed as inhibitors. 5.9% of 310,000 active. AID 504832, 2011; also: potency is read from the fitted curve at half-maximal effect
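Luciferase-expressing P. falciparum in infected erythrocytes (2% hematocrit, 0.1% parasitemia final) in RPMI 1640/0.5% Albumax were exposed to compound for 48 hours at 37 C, 5% CO2; growth read as luminescence.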
HCV inh: qHTS Assay for Inhibitors of Hepatitis C Virus (HCV); Huh7.5.1 HCVcc-Cre infection, luciferase reporter, 44 h; Potency, µM (top dose mostly 41.8 µM), without a hit: at the top dose activity change, negative = inhibition, hits mostly inhibitors; 3.4% of 340,000 active; AID 651820, 2012; also: potency is read from the fitted curve at half-maximal effect
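Cells (1,000/well) were plated 4 h before compound, then infected with HCVcc-Cre virus (~0.5 moi). After 44 h further culture, infection was read as luciferase luminescence following a 15 min substrate incubation at room temperature.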
Marburg entry inh: qHTS for inhibitors of binding or entry into cells for Marburg Virus; Potency, µM (highest dose often 37.8 µM), without a hit: at the highest dose activity change, negative = inhibition, actives largely listed as inhibitors; Marburg virus pseudotyped entry inhibition, cell reporter; AID 540276, 2011; 1.8% of 300,000 active; calls by dose curve; tested in HEK293 cells; also: potency is read from the fitted curve at half-maximal effect
Lassa entry inh: qHTS for Inhibitors of binding or entry into cells for Lassa Virus; Lassa virus pseudotype entry inhibition, cell reporter; Potency, µM (highest dose often 37.9 µM), for inactives: at the top dose activity change, negative = inhibition, hits mostly inhibitors; 1.2% of 300,000 active; calls by dose curve; tested in HEK293 cells; also: potency is read from the fitted curve at half-maximal effect; nearly all actives have a fitted effect of over 50% in size
Pf growth 96h: Primary qHTS for delayed death inhibitors of the malarial parasite plastid, 96 hour incubation; P. falciparum luciferase reporter growth, 96 h; Potency, µM (doses to about 28.7 µM), for inactives: at the top dose activity change, negative = inhibition, hits mostly inhibitors; 6.9% of 320,000 active; AID 504834, 2011; also: potency is read from the fitted curve at half-maximal effect
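Delayed-death screen, second-generation endpoint: infected erythrocytes, 2% hematocrit, 0.05% parasitemia final; 96 hours at 37 C, 5% CO2; luciferase detection reagent; luminescence decrease equals reduced growth.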
Numbers without * were called inactive; u = inconclusive; x = not tested or not shown; [ ] = another dose, or the depositor's remark. Unless noted, calls follow the shape of the dose curve; as a rule, active = well fitted inhibition curve with a large enough effect; inconclusive = small, poorly fitted or top-dose-only effect, or another doubt; inactive = no such curve, though single readings can be large or run the other way. % is scaled to controls: 0 for no effect and ±100 for the full control effect.

SMILES | HCMV antiviral | Pf growth 48h | HCV inh | Marburg entry inh | Lassa entry inh | Pf growth 96h
CCCCCN(CCCCC)C(=O)C(CCC(=O)O)NC(=O)c1ccc(Cl)c(Cl)c1 (centres undefined) | -60.7* | -1.0% | 14.4% | u | -1.2% | -8.5%
Cc1cc(C)c(C#N)c(Nc2ccc3c(c2)OCCO3)n1 | 93.4 | x | 1.8% | x | x | u
CCOc1cc(C(=O)N=c2sccn2C)cc(Br)c1OC | -12.8 | u | u | x | x | 7.38µM*
Cc1nn(-c2ccccc2)c(C)c1C(=O)Oc1ccccc1 | 27.9 | 51.0% | 1.4% | 4.1% | 10.0% | 53.6%
COc1ccc(NC(=S)NCCc2ccccc2)c(C)c1 | 20.0 | u | -6.5% | -3.4%[46.1 µM] | -19.4%[46.1 µM] | 14.7µM*
Oc1ccc(/C=N/Nc2nc(-c3cccnc3)nc3ccccc23)c(O)c1 | -25.8 | 9.28µM* | 11.2µM* | x | x | u
Cc1nn(CC(=O)NCc2ccco2)c(=O)c2nn(-c3ccccc3)c(C)c12 | 8.2 | x | x | x | 10.6%[46.1 µM] | x
O=C(Nc1cccnc1)c1cc2c(s1)-c1ccccc1OC2 | -61.9* | u | u | x | x | 211.2%
CC(Oc1cc(-n2cnc3ccc(OC4CCN(C)CC4)cc32)sc1C(N)=O)c1ccccc1Cl (centres undefined) | x | x | x | x | 0.199µM* | x
Cc1ccc(C)c(NC(=O)c2cc(S(=O)(=O)NCCC3=CCCCC3)ccc2F)c1 | -34.2 | x | x | x | -22.3%[46.1 µM] | x
CCOc1ccc(C(C)(C)COCc2cccc(Oc3ccccc3)c2)cc1 | -8.2 | x | x | x | x | x
COc1ccc(C(=O)c2c3ccc(C(F)(F)F)cc3[n+]([O-])n2CCCC(N)=O)cc1 | -8.5 | u | 19.5% | x | x | u
O=c1cc(CN2CCN(C/C=C/c3ccccc3)CC2)c2cc(O)ccc2o1 | -33.4 | 3.29µM* | u | -22.8% | u | 2.94µM*
CCOc1ccc(NC(=O)CN(C)C(=O)c2cc(C)nc3ccccc23)cc1OCC | -0.7 | 14.7µM* | u | x | x | u
CCOC1=C2CN(S(=O)(=O)c3ccc(C)cc3)C(c3ccccc3)CC2N(S(=O)(=O)c2ccc(C)cc2)C(c2ccc(Br)cc2)C1 (centres undefined) | 18.4 | x | x | x | x | x
COc1ccccc1NS(=O)(=O)c1cccc(C(=O)NCC2(N(C)C)CCCCC2)c1 | 1.5 | -26.5% | -10.9% | u | 19.3% | u
COc1ccc2nc(C)cc(SCC(=O)NNC(=O)COc3ccccc3)c2c1 | u | u | 18.9% | -15.3% | -5.0% | -30.3%
Cc1nn(-c2cc(N3CCCCC3)ccc2N)c(=O)c2ccccc12 | x | 10.3% | 12.7% | 3.9% | -11.7%[14.3 µM] | 3.1%
COc1cccc(N(CC(=O)NC2CCCC2)C(=O)CCC(=O)Nc2cc(C)on2)c1 | 7.6 | u | 8.6% | -15.9%[46.1 µM] | -12.3% | u
Cc1cc(OC(C)C(=O)NCCCn2ccnc2)c2c(C)c(C)c(=O)oc2c1 (centres undefined) | 38.7 | u | -14.7% | x | x | u
CCCC(O)c1nnc(Nc2cccc(Cl)c2)s1 (centres undefined) | -0.9 | x | x | x | x | x
C[C@H]1[C@@H](NC(=O)Nc2cccc(C(F)(F)F)c2)CC[C@@]23CCCN2C(=O)CCC[C@@H]13 | -11.3 | x | x | x | x | x
COc1ccc(S(=O)(=O)NC(=O)C2(C)CCN2C(=O)CC2CCCC2)cc1 (centres undefined) | 6.1 | x | x | x | x | x
CN(C)S(=O)(=O)c1ccc(Cl)c(NC(=O)COC(=O)CNS(=O)(=O)c2c(F)cccc2F)c1 | -34.4 | x | 9.6% | x | x | x
CCOc1ccc(CCNC(=O)CCc2cn(Cc3ccc(F)cc3)c3ccccc23)cc1 | 7.5 | x | x | x | -8.0%[46.1 µM] | x
SMILES | HCMV antiviral | Pf growth 48h | HCV inh | Marburg entry inh | Lassa entry inh | Pf growth 96h
N/C(=N\OC(=O)c1ccc2c(c1)OCO2)c1cccc(Br)c1 | 61.5 | 36.0% | 13.2% | u | x | 1.2%
COc1ccc(-c2nc3ccccc3s2)cc1NC(=O)c1ccc(F)cc1 | 50.0 | x | x | -3.7%[46.1 µM] | 1.3%[46.1 µM] | x
COC(=O)c1ccc(NC(=O)c2nn(C)c3c2COc2ccccc2-3)cc1 | -70.9* | x | x | u | u | x
Cc1nc2ccccc2n1Cc1n[nH]c(=S)n1-c1ccc(Cl)cc1 | -34.9 | 0.8% | 13.3% | 0.9% | 5.5%[46.1 µM] | 1.3%
Cn1nc([N+](=O)[O-])c(C(C#N)c2nc3ccccc3n2C)c(Cl)c1=O (centres undefined) | -75.6* | -9.3% | 11.1% | 0.2% | 1.9% | 4.3%
O=C1NC(Cc2ccc(O)cc2)c2nc3ccc(Cl)cc3c(=O)n2-c2cc3ccccc3cc21 (centres undefined) | -105.5* | x | x | x | x | x
O=C(O)CN1C(=O)C=CC1=O | 29.5 | x | x | x | x | x
CC(=O)Nc1sc(C)c(C)c1C(=O)OCC(=O)NCc1ccc(F)cc1 | 20.6 | u | -14.8% | x | x | 26.5%
COc1cccc(OC)c1C(=O)Nc1nnc(C)s1 | 1.9 | x | x | x | 12.6%[46.1 µM] | x
CC(=O)c1ccc(NC(=O)Nc2ccc(NS(=O)(=O)c3ccc(C)cc3)cc2)cc1 | -22.4 | u | 11.2µM* | -25.1% | -17.5% | 3.8%
COc1cccc(N2CCN(C(=O)CCS(=O)(=O)c3ccc4c(c3)oc(=O)n4C)CC2)c1 | 0.0 | u | -0.5% | -0.5%[46.1 µM] | -6.0%[46.1 µM] | 5.22µM*
CC(C)(C)C(=O)NNC(=O)COc1ccc2ccccc2c1Br | -30.0 | 5.9% | 11.0% | x | x | 2.33µM*

Screens: PubChem, National Center for Advancing Translational Sciences (NCATS)
